Measured values published in PubChem BioAssay (NCATS).
Inconclusive results are not listed. Values without a mark were called inactive. Activity calls are given as the source filed them. Calls come from the whole dose curve; as a rule, active = well fitted inhibition curve with a large enough effect; inconclusive = small, poorly fitted or top-dose-only effect; inactive = flat fitted curve, though single readings scatter.

Each molecule was assayed against Calcium and integrin-binding protein 1 (Homo sapiens) (UniProt Q99828) (assay: Primary qHTS for Identification of Calcium Integrin Binding Protein 1 (CIB1) Competitor (AID 1508620;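 note: GST tagged CIB1 binding a fluorescein labelled alphaIIb integrin peptide tracer; top concentration of the series differs between compounds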)). Settings: CIB1-GST / FITC-alphaIIb peptide fluorescence polarization; series mostly up to 57.7 µM; activity change, negative = inhibition: at the top concentration.
In short: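 CIB1-GST (1 uM final) and compound incubated 15 min at room temperature before adding FITC-alphaIIb peptide tracer (100 nM final). Competition for binding read by fluorescence polarization (ex 480, em 540) after another 15 min at room temperature.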
% is set by controls: 0 for no effect and ±100 for the full control effect.

Calcium and integrin-binding protein 1 (Homo sapiens), sequence (Q99828 whole entry, looked up): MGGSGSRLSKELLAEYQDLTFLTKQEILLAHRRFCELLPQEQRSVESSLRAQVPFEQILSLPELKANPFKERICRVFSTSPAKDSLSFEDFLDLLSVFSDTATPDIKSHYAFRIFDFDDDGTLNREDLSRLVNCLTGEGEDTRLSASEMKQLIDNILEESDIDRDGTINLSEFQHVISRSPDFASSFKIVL

Compared with `C#C[C@]1(O)CC[C@H]2[C@H]3CCc4cc(OC)ccc4[C@H]3CC[C@@]21C`, `OC[C@H]1O[C@@H](Oc2ccc(O)cc2)[C@H](O)[C@@H](O)[C@H]1O` is higher in “activity change, negative = inhibition” value: -2.59% for the first, -1.57% for the second.

With `NC(=O)c1nnn(Cc2cc(Cl)c(C(=O)c3ccc(Cl)cc3)c(Cl)c2)c1N` the “activity change, negative = inhibition” value was -1.57%.

In the case of `Nc1[nH]nc2nnc(-c3c(-c4ccccc4)nn4ccccc34)cc12`, the Potency is reported as “inactive”.
